Reference: ChEMBL document CHEMBL3988442, “University of Dundee, Small-Polar-MMV Screening Library” (2021)

target: AMP-activated protein kinase, AMPK (Homo sapiens) (UniProt P54646+O43741+P54619+Q9UGJ0+Q9Y478+Q13131+Q9UGI9); experiment: AMP-dependent Kinase enzyme assay. An in vitro enzyme assay that detects ADP turnover that is directly proportional to AMPK activity. This uses naive AMPK that is activated during the assay with MK-8722; type: functional; parameters: scale not given: direction of the effect not stated beside the values; conditions: 30 µM

| Structure (SMILES) | Percent Effect [%] |
| --- | --- |
| CS(=O)(=O)CC1(CNc2c(C#N)cnc3ccc(Cl)cc23)CC1 | 5.05 |
| Cn1cccc1C(=O)N1CC[C@@]2(O)CCN(S(C)(=O)=O)C[C@H]2C1 | 4.08 |
| Cc1cc2n(n1)CC(CNCc1cc(C)on1)CN2 (centres undefined) | -6.26 |
| CNc1nc(C(=O)N2CCCC(COc3ccc(F)cc3)C2)cs1 (centres undefined) | 63.7 |
| CN(Cc1ccccc1)S(=O)(=O)N1C[C@@H](C(=O)O)[C@H](C2CC2)C1 | 3.92 |
| CC(O)CN1CCN(Cc2coc(-c3ccccc3Cl)n2)CC1 (centres undefined) | -13.3 |
| N#CC1COCCN1C(=O)c1ccc2cc[nH]c2c1 (centres undefined) | 6.24 |
| CC(CN1CCOCC1)n1cncc1-c1cnn(Cc2ccccc2)c1 (centres undefined) | 2.92 |
| Cc1cc(C)n2cc(CN3CCC(N4CCN(C)C4=O)CC3)nc2n1 | 5.03 |
| COC(=O)N1CCCCC1C(=O)N1CCN(c2cccnc2)CC1 (centres undefined) | -4.3 |
| CCN(CC(=O)NC)C(=O)c1csc(Cc2ccccc2)n1 | -5.87 |
| NC(=O)[C@@H]1Cc2ccccc2N1C(=O)C1CC(c2ccccc2)=NO1 (some centres undefined) | 11.5 |
| CN1CC(C(=O)NCCc2ccc3c(c2)OCO3)CC1=O (centres undefined) | 3.69 |
| Cc1ccc(CNCc2nccn2C)c(OC(C)(C)C)c1 | -4.8 |
| CC(C)C1C(=O)NCCN1C(=O)CCCc1nc(C(C)(C)C)no1 (centres undefined) | -5.25 |
| CCNC(=O)c1ccc(NC(=O)N(C)Cc2cccn2C)c(C)c1 | 12.2 |
| CN1CC(C(=O)NCCc2ccc(F)c(Br)c2)CC1=O (centres undefined) | 5.17 |
| Cc1ccc(C(=O)NC2CCCN(C)C2)c(=O)[nH]1 (centres undefined) | -3.1 |
| Oc1ccc(N2CCC(Cc3ccccc3)CC2)nn1 | 9.16 |
| COc1ccc(N2CCC(NS(=O)(=O)N(C)C(C)C)CC2)cc1 | 13.8 |

| Structure (SMILES) | Percent Effect [%] |
| --- | --- |
| Cn1cnnc1C1CCCN(Cc2nc(Cc3ccccc3)no2)C1 (centres undefined) | 12.2 |
| Cc1cc(CNC(=O)c2cc(NC(=O)C(C)C)ccc2Cl)no1 | 4.16 |
| CCC(=O)c1cccc(S(=O)(=O)NC(C)C#N)c1 (centres undefined) | -2.44 |
| CN(C)c1ccc(CN2CCN(c3ccc(C#N)cc3)C(=O)C2)cn1 | -0.161 |
| Cc1cc(NC(=O)NCCC(=O)N2CCCc3ccccc32)no1 | -0.372 |
| COc1ccccc1OC1CCN(C(=O)c2cnc(C)s2)CC1 | 3.19 |
| O=C(Nc1cccc(C(=O)OCC2CCCN2)c1)c1ccoc1 (centres undefined) | 0.474 |
| Cc1noc(C)c1CNCC1CNc2ccnn2C1 (centres undefined) | -0.962 |
| Fc1ccccc1OC1CCN(CCn2cc3ccccc3n2)CC1 | 6.19 |
| Cc1nn(CC(=O)NCC2(C(N)=O)CCOCC2)c(C)c1Cl | 2.14 |
| CCn1cc(S(=O)(=O)Nc2ccc3[nH]c(C4CCC4)nc3c2)cn1 | 2.5 |
| Cc1nnc(SCCCNc2cc(C3CC3)ncn2)s1 | 15.2 |
| Cn1ccnc1-c1nc(N2CCCCC2)ncc1-c1ccccc1F | 9.62 |
| CCn1cc(NC(=O)NCCN2CCCCCC2=O)cn1 | 87.7 |
| Cn1cnc(S(=O)(=O)N2CCCC2c2ccnc3nccn23)c1 (centres undefined) | 0.76 |
| CC(C)N(CCO)C(=O)c1cc(COc2ccc3c(c2)CCCC3)on1 | -2.41 |
| Cc1cnc(CCNC(=O)NCCc2ccc(O)cc2)s1 | 38.4 |
| Cc1cc(=O)n2nc(Oc3ccc(Cl)c(C)c3)sc2n1 | -6.95 |
| Clc1ccc2c(c1)C=C(CNC1CCc3ncnn3C1)CO2 (centres undefined) | 12.6 |
